Laboratory results from PubChem BioAssay AID463173 (ICCB-Longwood Screening Facility, Harvard Medical School, 2010).
The campaign covered roughly 52,000 compounds. About 4,300 (8.3%) were called active. Shown is part of a subset that was picked to be rich in actives. Unmarked numbers belong to inactive results. Rule as the data show it: active = survival mostly below about 52% (no sharp cut-off); inactive = mostly above about 56%.

System: DeltatarO mutant
Test: S. aureus survival, RN4220 and DeltatarO strains – OD600, teichoic acid synthesis inhibitors, primary screen (AID 463173)
Conditions: S. aureus RN4220 wild type/DeltatarO growth, OD600, 18 h, hits give low values, screened at 18.75 µg/mL (by protocol)

| Structure (SMILES) | survival |
| --- | --- |
| CCC(=O)Oc1cc(C(C)(C)C)cc2cc(-c3nc(-c4ccc(OC)cc4OC)no3)c(=O)oc12 | 89% |
| COc1ccc(C)cc1NC(=O)N1CC(C)Sc2ccccc21 (stereo unspecified) | 55% |
| Cc1cccc(C)c1NC(=O)C(NS(=O)(=O)c1cccs1)c1ccccc1 (stereo unspecified) | 56% |
| COc1ccc(CNC(=O)c2cc3c(s2)-c2ccccc2OC3)cc1 | 64% |
| CCOC(=O)c1ccc(NC(=O)CCc2c(C)nc3c(c(C)nn3C(C)(C)C)c2C)cc1 | 55% (active) |
| CCC(=O)N1c2ccccc2CC1C(=O)NCCN1CCN(c2cc(Cl)ccc2C)CC1 (stereo unspecified) | 52% (active) |
| COc1ccc(CC(=O)NCc2ccc3c(c2)CCN3C(=O)c2ccc(Cl)cc2)cc1OC | 86% |
| CCOc1ccccc1-c1noc(CCCC(=O)Nc2cccc(C(F)(F)F)c2)n1 | 61% |
| CCc1cccc(CC)c1NC(=O)c1c(C)oc2ccc(O)c(CN3CCOCC3)c12 | 90% |
| O=C(O)c1ccccc1SC1CC(=O)N(c2ccc(N3CCCCC3)cc2)C1=O (stereo unspecified) | 90% |
| CCOC(=O)c1scc(-c2ccccc2)c1S(=O)(=O)Nc1cc(OC)cc(OC)c1 | 89% |
| O=C(Cn1cc(SCc2ccccc2F)c2ccccc21)N1CCCCC1 | 82% |
| CCOC(=O)c1ccc(NC(=O)c2c(NCc3ccc(OC)c(OC)c3OC)sc3c2CCC(C)C3)cc1 (stereo unspecified) | 123% |
| CCc1ccc(N(CC(=O)NCC2CCCO2)S(C)(=O)=O)cc1 (stereo unspecified) | 66% (active) |
| COc1cccc(-c2cc(C(F)(F)F)nc(NCc3ccc(F)cc3)n2)c1 | 4% (active) |
| Clc1cc2c(cc1C=Nc1ccc(N3CCOCC3)cc1)OCO2 | 83% |
| Cc1ccc(-c2nc3c(cnn3-c3ccccc3)c(=O)n2-c2ccc(Cl)cc2)cc1 | 44% (active) |
| Cc1ccc(NC(=O)CN2C(=O)CCSc3ccc(S(=O)(=O)N4CCCC4)cc32)cc1 | 86% |
| COC(=O)c1ccccc1NS(=O)(=O)c1cc2c3c(c1)CC(=O)N3CCC2 | 46% (active) |

| Structure (SMILES) | survival |
| --- | --- |
| O=S(=O)(c1ccccc1)c1nc(-c2ccc(F)cc2)oc1N1CCOCC1 | 90% |
| CCC(=O)N(Cc1cc(=O)[nH]c2ccccc12)C1CCCCC1 | 69% |
| COc1ccc(OC)c(-n2c3c(cc(-c4nc(-c5ccc(Cl)cc5)cs4)c2=O)C(=O)CC(C)(C)C3)c1 | 75% |
| CCc1cccc(NC(=O)Nc2ccc3c(c2)N(C)C(=O)c2ccccc2S3)c1 | 26% (active) |
| COc1ccc(Cl)cc1NCc1nnc2n1CCCCC2 | 8% (active) |
| Cc1ccc2ncc(C(=O)Nc3cccc(C(F)(F)F)c3)c(=O)n2c1 | 122% |
| c1ccc(Nc2nc(N3CCCCC3)nc(N3CCCCC3)n2)cc1 | 106% |
| CCOC(=O)c1ccc(N2C(=O)c3n[nH]c(-c4cccs4)c3C2c2ccc(CC)cc2)cc1 (stereo unspecified) | 99% |
| CCN(CC)C(=O)c1cc2c(n(-c3ccc(OC)cc3)c1=O)CC(C)(C)CC2=O | 70% |
| CCCCn1c(COc2cccc(OC)c2)nc2ccccc21 | 57% |
| Cc1nn(C(=O)COc2ccc(Cl)cc2)c(C)c1Sc1ccccc1 | 87% |
| CCOC(=O)c1c(S(=O)(=O)NCC(=O)Nc2ccc(C)c(Cl)c2)c(C)n(C)c1C | 61% |
| C/C(=N\NC(=O)c1ccco1)c1ccc(C)o1 | 80% |
| Cc1ccc(-c2cc(NC(=O)C(C)Oc3ccc(C)c(C)c3)on2)cc1 (stereo unspecified) | 93% |
| Cc1ccc2c(c1)N(CC(=O)Nc1ccccc1C(F)(F)F)C(=O)c1cccnc1O2 | 100% |
| O=C(O)C1CCCCC1C(=O)Nc1cccc(C(=O)N2CCCCC2)c1 (stereo unspecified) | 101% |
| C=C(C)c1cccc(C(C)(C)NC(=O)N2CCCC2)c1 | 111% |
| O=C(CN1C(=O)C2CCCCN2c2ccc(C(=O)N3CCCC3)cc21)NCc1ccccc1F (stereo unspecified) | 99% |
| O=C(Cn1c2ncccc2c(=O)n1-c1ccccc1)Nc1cccc(C(F)(F)F)c1 | 67% |

| Structure (SMILES) | survival |
| --- | --- |
| O=C(CNC(=O)c1ccc(Cl)cc1)OCc1cc(=O)n2nc(C3CC3)sc2n1 | 67% |
| O=C(NCCc1ccccc1)c1ccc2c(c1)CCN2S(=O)(=O)c1ccc(Br)cc1 | 67% |
| CCOC(=O)c1cc2c(ccn2C)n1Cc1ccc(OC(F)(F)F)cc1 | 96% |
| O=C(c1ccc2c(c1)N(Cc1cccc(Cl)c1)C(=O)c1ccccc1S2(=O)=O)N1CCc2ccccc21 | 0% (active) |
| Cc1ccc(-c2c(C)n3c4c(=O)n(C)c(=O)n(C)c4nc3n2CCCO)cc1 | 81% |
| Cc1ccc2nc(-c3ccncc3)c(Nc3ccccc3C)n2c1 | 103% |
| O=C(O)C1CSC2c3ccccc3C(=O)N12 (stereo unspecified) | 103% |
| Cc1ccc(CN(CC(=O)NC2CCCC2)C(=O)CSc2nnc(COc3ccccc3)o2)cc1 | 80% |
| COc1ccc(-c2noc(CCC(=O)Nc3ccc(C(F)(F)F)cc3)n2)cc1 | 86% |
| N#Cc1c(/N=C/c2cccnc2)sc2c1CCC2 | 100% |
| COc1ccc2oc(=O)c(C(=O)NCCc3c(C)[nH]c4ccc(C)cc34)cc2c1 | 40% (active) |
| COc1ccccc1CNC(=O)CCNS(=O)(=O)c1ccc2c(c1)CCCC(=O)N2 | 60% |
| CCOc1ccc(Nc2cc(C)nc3nncn23)cc1 | 60% |
| Cc1cc(C)c2c(n1)SCCN2C(=O)Nc1ccc(C(=O)Nc2cc(Cl)ccc2C)cc1 | 97% |
| Clc1ccc(Nc2c(-c3ccccc3Cl)nc3ccc(Cl)cn23)cc1 | 45% |
| Cc1ccc(CN2CCSc3ccc(C(=O)N4CCN(c5ccc(Cl)cc5)CC4)cc32)cc1 | 72% |
| COC(=O)c1ccccc1NC(=O)c1c(NC(=O)c2ccco2)sc2c1CCC(C(C)(C)C)C2 (stereo unspecified) | 137% |
| CCSc1ncc(Cl)c(C(=O)Nc2sc3c(c2C(=O)NCCCOC)CCCC3)n1 | 108% |
